Laboratory results from PubChem BioAssay AID1645882 (National Center for Advancing Translational Sciences (NCATS), 2021).
“And” between values parts separate entries of the source, which are not always exact repeats. Equal values may be shown once. The whole screen tested about 16,000 compounds, of which about 120 (0.75%) were called active. Another 4% or so got no clear call; they are omitted. Calls follow the shape of the dose curve; as a rule, active = well fitted inhibition curve with a large enough effect; inconclusive = small, poorly fitted or top-dose-only effect; inactive = no such curve, though single readings can be large or run the other way. This excerpt belongs to a sample that is enriched for actives. More than one record can exist for a structure, and the calls need not agree.

Molecular target: Rap guanine nucleotide exchange factor 3 (Homo sapiens) (UniProt O95398)
Sequence (O95398 whole entry, looked up): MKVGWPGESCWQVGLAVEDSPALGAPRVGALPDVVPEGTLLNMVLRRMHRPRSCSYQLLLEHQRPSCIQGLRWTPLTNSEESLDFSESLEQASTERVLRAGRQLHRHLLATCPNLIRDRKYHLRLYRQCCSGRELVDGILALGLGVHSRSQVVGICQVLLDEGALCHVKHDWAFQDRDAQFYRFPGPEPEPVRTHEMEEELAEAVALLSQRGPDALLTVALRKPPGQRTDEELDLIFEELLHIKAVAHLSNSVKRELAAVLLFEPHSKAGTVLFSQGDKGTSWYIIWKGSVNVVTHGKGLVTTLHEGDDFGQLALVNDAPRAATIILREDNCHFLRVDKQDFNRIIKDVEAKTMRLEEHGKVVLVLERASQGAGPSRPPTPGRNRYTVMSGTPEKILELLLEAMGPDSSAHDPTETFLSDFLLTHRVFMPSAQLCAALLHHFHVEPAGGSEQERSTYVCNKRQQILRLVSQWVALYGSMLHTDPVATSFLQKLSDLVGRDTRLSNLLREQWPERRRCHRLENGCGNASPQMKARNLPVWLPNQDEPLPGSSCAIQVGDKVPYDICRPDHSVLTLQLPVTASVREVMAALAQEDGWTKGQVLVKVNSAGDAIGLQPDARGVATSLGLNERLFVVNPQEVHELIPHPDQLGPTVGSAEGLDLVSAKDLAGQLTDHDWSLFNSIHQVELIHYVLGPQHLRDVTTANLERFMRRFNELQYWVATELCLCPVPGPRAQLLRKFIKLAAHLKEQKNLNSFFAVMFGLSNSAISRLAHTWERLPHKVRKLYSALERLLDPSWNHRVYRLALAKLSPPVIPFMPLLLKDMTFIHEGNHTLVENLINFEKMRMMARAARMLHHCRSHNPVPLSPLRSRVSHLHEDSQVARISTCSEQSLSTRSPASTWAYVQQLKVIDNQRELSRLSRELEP
Assay: Validation qHTS for antagonist of cAMP-regulated guanine nucleotide exchange factor 3 (EPAC1); also: nearly all actives have a fitted effect of over 75% in size;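 as to activity change, negative = inhibition: plate controls were DMSO for no effect and ATA control for full effect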
Details: EPAC1 Rap1B-BODIPY-GDP exchange, fluorescence; series mostly up to 150 µM; activity change, negative = inhibition: at the top concentration
In short: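 EPAC1 (100 nM) mixed with 250 nM RAP1B-BODIPY-GDP and 50 uM GDP; compounds in concentration series, 5 min at room temperature. Fluorescence (ex 480/em 540 nm) read every 5 min for 30 min; normalized to ATA control and DMSO.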
Potency is read from the fitted curve at half-maximal effect.

| Compound | activity change, negative = inhibition | Potency |
| --- | --- | --- |
| CCN(CC)CCOc1ccccc1OC | 3.14% (inactive) |  |
| O=c1c(O)c(-c2ccc(O)c(O)c2)oc2cc(O)cc(O)c12 |  | inactive and 79.4 µM (active) |
| COc1cc(=O)n2c(c1C(=O)N(C)Cc1ccsc1)CCN(Cc1c(C)nc3sccn13)CC2 | 6.92% (inactive) |  |
| CO[C@@H]1[C@@H](O[C@@H]2O[C@H](C)[C@@H](O[C@H]3C[C@@](C)(O)[C@@H](O)[C@H](C)O3)[C@H](N(C)C)[C@H]2O)[C@@H](CC=O)C[C@@H](C)[C@@H](O[C@@H]2CC[C@H](N(C)C)[C@@H](C)O2)/C=C/C=C/C[C@@H](C)OC(=O)C[C@H]1OC(C)=O | 52.5% (inactive) |  |
| CN(C)c1ccc(/C=C/C=C/c2ccnc3ccccc23)cc1 | 24.3% (inactive) |  |
| CC(=O)N[C@@H](CSC/C=C(\C)CC/C=C(\C)CC/C=C(\C)CCC=C(C)C)C(=O)O | 32.8% [at 15.3 µM] (inactive) | 56.2 µM (active) |
| COc1ccc(-n2c(CNC(=O)c3ccccc3C(F)(F)F)nnc2SC)cc1 | 4.49% (inactive) |  |
| COC(=O)C[C@](O)(CCCC(C)(C)O)C(=O)O[C@@H]1C(OC)=CC23CCCN2CCc2cc4c(cc2[C@H]13)OCO4 (stereo partly drawn) |  | inactive |
| CC1CC[C@@]2(C(=O)O)CCC3(C)C(=CCC4[C@]5(C)CC(O)C(O)[C@](C)(CO)C5C(O)C[C@@]43C)C2C1C (stereo partly drawn) | -17.8% (inactive) |  |
| CN(C)c1ccc(/C=C2/C(=O)Nc3ccccc32)cc1 | -18.9% (inactive) |  |
| Cc1ccc(S(=O)(=O)O)cc1C | 11.8% (inactive) |  |
| CN1[C@@H]2CCC[C@@H]1CC(NC(=O)c1nn(C)c3ccccc13)C2 (stereo partly drawn) | 27.2% (inactive) |  |
| Oc1c(Cl)cc(Cl)cc1Sc1cc(Cl)cc(Cl)c1O |  | 79.4 µM (active) |
| N#C/C(=C\c1ccc(O)c(O)c1)C(=O)NCCc1ccccc1 | 47.2% [at 75.8 µM] (inactive) |  |
| C#CCN(Cc1nc(N2CCOCC2)c2ccc(Cl)cc2n1)Cc1ccco1 |  | inactive |
| Cc1cc2ccccc2c[n+]1CC(=O)c1ccc(F)cc1 | 13.1% (inactive) |  |
| COC(=O)c1ccc(CN2CCOc3ccc(C(O)c4cccnc4)cc3C2)cc1 (stereo not drawn) | 8.76% (inactive) |  |
| CSc1nc(C(=O)NCc2nc(-c3cccc(NC(=O)c4ccc(C)s4)c3)oc2C)cs1 | 5.03% (inactive) |  |
| C/C(N[C@@H]1CSCC1O)=C1/C(=O)CC2[C@@H]1C2(C)C (stereo partly drawn) | 8.88% (inactive) |  |
| CCCCCCCCCCCC[n+]1ccc(C)c2ccccc21 | -26.9% (inactive) |  |
| O=C(Nc1ccc(C(=O)O)c(O)c1)c1ccccc1 | 4.9% (inactive) |  |
| O=c1c(O)c(-c2ccccc2)oc2cc(O)cc(O)c12 | 6.31% (inactive) |  |

| Compound | activity change, negative = inhibition | Potency |
| --- | --- | --- |
| COc1cc(OC)c(OC)cc1CN1CCC(n2cc(C(=O)N3CCCCC3)nn2)CC1 | 4.84% (inactive) |  |
| C[N+](C)(CCCCCC[N+](C)(C)C1c2ccccc2-c2ccccc21)C1c2ccccc2-c2ccccc21 | 25.9% (inactive) |  |
| O=C1Nc2ccc(I)cc2/C1=C/c1cc(Br)c(O)c(Br)c1 |  | 89.1 µM (active) and 79.4 µM (active) and inactive |
| Cc1c(C(=O)N(C)Cc2cccc3ncccc23)cnn1-c1nccc(-c2ccccc2F)n1 | 7.94% (inactive) |  |
| O=C(Oc1cc(OC(=O)c2ccccc2)c2c(c1)OC(c1ccc(OC(=O)c3ccccc3)c(OC(=O)c3ccccc3)c1)[C@@H](OC(=O)c1ccccc1)C2)c1ccccc1 (stereo partly drawn) | 5.96% (inactive) |  |
| Cc1cc(C(C#N)c2ccc(Cl)cc2)c(Cl)cc1NC(=O)c1cc(I)cc(I)c1O (stereo not drawn) |  | 50.1 µM (active) |
| Nc1nc2c(c(=O)[nH]1)N(C=O)C(CNc1ccc(C(=O)NC(CCC(=O)O)C(=O)O)cc1)CN2 (stereo not drawn) | 12.1% (inactive) |  |
| O=C(O)c1cc(-c2ccccc2)nc2ccccc12 |  | inactive |
| C[C@H](NC(=O)/C(C#N)=C/c1ccc(O)c(O)c1)c1ccccc1 |  | 89.1 µM (active) and inactive |
| CCc1oc2ccccc2c1C(=O)c1cc(I)c(O)c(I)c1 |  | 56.2 µM (active) |
| COc1c2ccccc2nc2occc12 | 7.29% (inactive) |  |
| O=C(Nc1nccs1)[C@@H]1CC=C[C@@H]2CCN(Cc3ccccc3)C(=O)[C@@H]21 | 7.38% (inactive) |  |
| CCCCCCCCCCCC[N+](C)(C)Cc1ccccc1 | 0.907% (inactive) |  |
| C=C1[C@@H](O)[C@H](CC(C)C)N(Cc2ccccc2Br)S1(=O)=O |  | 89.1 µM (active) |
| O=C(Nc1cccc(F)c1)N1CC[C@@]2(CCCN(C(=O)c3ccco3)C2)C1 | 21% (inactive) |  |
| FC(F)(F)c1ccccc1-c1cncnc1NCCc1cnc[nH]1 | 3.78% (inactive) |  |
| N#CC[C@H](Cc1ccccc1)N1CCN(Cc2ccccc2)CCC1=O | 9.25% (inactive) |  |
| Cc1cc(C(=O)NCc2nc(-c3ccccc3NC(=O)C3CCCO3)oc2C)nc(C)n1 (stereo not drawn) | 3.75% (inactive) |  |
| COc1ccccc1CCNc1ncnc2sc(C(=O)N3CCCCC3)c(C)c12 | 4.53% (inactive) |  |
| COc1ccc(N2C(=O)[C@@H]3C[C@H]2CN3Cc2cccn2-c2ccc(Cl)cn2)c(C)c1 | 12.9% (inactive) |  |
| Cc1ccc(C(=O)Nc2ccc(S(=O)(=O)O)c3cc(S(=O)(=O)O)cc(S(=O)(=O)O)c23)cc1NC(=O)c1cccc(NC(=O)Nc2cccc(C(=O)Nc3cc(C(=O)Nc4ccc(S(=O)(=O)O)c5cc(S(=O)(=O)O)cc(S(=O)(=O)O)c45)ccc3C)c2)c1 | -22% [at 75.8 µM] (inactive) |  |
| O=C(Nc1ccc(C(=O)Nc2ccc(C(=O)Nc3ccc(S(=O)(=O)O)c4cc(S(=O)(=O)O)cc(S(=O)(=O)O)c34)cc2)cc1)Nc1ccc(C(=O)Nc2ccc(C(=O)Nc3ccc(S(=O)(=O)O)c4cc(S(=O)(=O)O)cc(S(=O)(=O)O)c34)cc2)cc1 |  | 39.8 µM (active) and 8.91 µM (active) |

| Compound | activity change, negative = inhibition | Potency |
| --- | --- | --- |
| O=C(O)/C=C/c1ccc2c(c1)S(=O)(=O)N(C1CCCC1)[C@H]2CC(=O)O | -10.5% (inactive) |  |
| Cc1cc2c(cc1C)N[C@]1(C[C@H]3CCCC(=O)N4CC[C@@H](C1)[C@@H]34)C(=NCc1ccccc1)N2 | 9.18% (inactive) |  |
| Cc1nc(N=Nc2ccc(S(=O)(=O)O)cc2S(=O)(=O)O)c(COP(=O)(O)O)c(C=O)c1O |  | inactive and 12.6 µM (active) |
| CCC1C(=O)NCCN1Cc1ccc2c(c1)CN(Cc1cc(OC)ccc1OC)CCO2 (stereo not drawn) | 27.6% (inactive) |  |
| S=C=Nc1ccc(N=C=S)cc1 | 17.2% (inactive) |  |
| CCc1cccc2c(C(O)c3c[nH]c4ccccc34)c[nH]c12 (stereo not drawn) |  | inactive |
| CO[C@H]1C=CO[C@@]2(C)Oc3c(C)c(O)c4c(O)c(cc(O)c4c3C2=O)NC(=O)/C(C)=C\C=C/[C@H](C)[C@H](O)[C@@H](C)[C@@H](O)[C@@H](C)[C@H](OC(C)=O)[C@@H]1C | -10.9% (inactive) |  |
| C=CC1=C(C)C2=CC3=NC(=C(CC(=O)[O-])C4=NC(=C(C)C4=C([O-])[O-])C=c4[n-]c(c(C)c4CC)=CC1=N2)C(CCC(=O)[O-])C3C.[Cu+2].[Na+].[Na+].[Na+] (stereo not drawn) |  | 89.1 µM (active) |
| Nc1ccc(/C=C/c2ccc(N)cc2S(=O)(=O)O)c(S(=O)(=O)O)c1 | -25.9% (inactive) |  |
| CN(C)c1ccc(/C=C/c2ccnc3c2ccc2ccccc23)cc1 | 26.6% (inactive) |  |
| N#C/C(=C\c1c[nH]c2ccccc12)C(=O)c1ccc(O)c(O)c1 | 23.5% [at 75.8 µM] (inactive) |  |
| COCCn1c(=O)c(-c2cc(F)cc(F)c2)nc2cnc(Oc3ccc(OC)cc3)nc21 | 7.13% (inactive) |  |
| COc1ccc2c3c1O[C@H]1C[C@H](O)C=C[C@@]31CCN(C)C2 | -4.36% (inactive) |  |
| Cc1ccccc1C1(CC(=O)N2CCN(C)CC2)CC(=O)N(Cc2ccncc2)C1=O (stereo not drawn) | 20.6% (inactive) |  |
| CC(C)c1ccc2c(c1)c(SC(C)(C)C)c(CC(C)(C)C(=O)O)n2Cc1ccc(Cl)cc1 |  | 28.2 µM (active) |
| Cc1cccc(CN2CCc3nnc(C(C)NC(=O)C4CCOCC4)n3CC2)c1 (stereo not drawn) | 12% (inactive) |  |
| c1ccc(Cc2nnc3n2CCN(Cc2cnc(-c4ccccc4)s2)CC3)cc1 |  | inactive |
| CCOc1ccc(S(=O)(=O)O)c2cccnc12 |  | inactive |
| Cc1ccccc1C(=O)NC(C)c1nnc2n1CCN(Cc1ccc(F)cc1)CC2 (stereo not drawn) | 11.9% (inactive) |  |
| COC(=O)c1ccc(-c2cccc3c2OC(CNC(=O)c2ccc4c(c2)OCCO4)C3)nc1 (stereo not drawn) | 7.71% (inactive) |  |
| OC1(c2cccnc2)CCN(Cc2ccc3c(c2)CN(Cc2cc4ccccc4s2)CCO3)CC1 | -8.5% (inactive) |  |
| O=c1cc(-c2ccc(O)c(O)c2)oc2cccc(O)c12 | -20.1% (inactive) |  |

| Compound | activity change, negative = inhibition | Potency |
| --- | --- | --- |
| CC(=O)N[C@@H](CSC/C=C(\C)CCC=C(C)C)C(=O)O |  | inactive |
| O=S(=O)(NCc1nc(N2CCCC2)c2cc(Cl)ccc2n1)c1ccccc1OC(F)(F)F |  | inactive |
| CN(C)c1ccc(/C=C2\C(=O)Nc3ccccc32)cc1 | -9.59% [at 75.8 µM] (inactive) |  |
| COc1cc(=O)n2c(c1C(=O)N(C)Cc1nonc1C)CCN(Cc1ccc(F)cc1)CC2 | -0.441% (inactive) |  |
| COc1ccc2c(c1)c(CC(=O)O)c(C)n2Cc1ccc(Cl)cc1 | -6.29% [at 75.8 µM] (inactive) |  |
| CC(=O)CC/C=C(\C)CC/C=C(\C)CC/C=C(\C)CCC=C(C)C | 24.4% (inactive) |  |
| O=c1oc2c(O)c(O)cc3c(=O)oc4c(O)c(O)cc1c4c23 |  | inactive and 25.1 µM (active) |
| CC1(C)CC2/C(CO)=C/C=C/[C@](C)(O)CC[C@]21O (stereo partly drawn) | 8.31% (inactive) |  |
| CCCCCCC[n+]1ccc(C)c2ccccc21 | 11.7% (inactive) |  |
| O=c1c(O)cc(C2Oc3cc(O)cc(O)c3CC2O)cc2c(C3Oc4cc(O)cc(O)c4CC3O)cc(O)c(O)c12 (stereo not drawn) |  | 39.8 µM (active) |
| O=c1cc(-c2ccc(O)cc2)oc2cc(O[C@H]3OC(CO)C(O)C(O)C3O)cc(O)c12 (stereo partly drawn) | 5.46% (inactive) |  |
| COc1ccc(-n2c(=O)c(-c3ccc(F)cc3)nc3cnc(N4CCNCC4)nc32)cc1 | 10.7% (inactive) |  |
| O=c1cc(-c2ccc(O)c(O)c2)oc2cc(O)cc(O)c12 |  | 50.1 µM (active) and 39.8 µM (active) |
| COc1cccc(-c2oc3ccccc3c(=O)c2O)c1 | 2.87% (inactive) |  |
| CC(C)C[C@@H](CO)N1CCN(CCc2ccccc2)CCC1=O | 0.539% (inactive) |  |
| Nc1ccc(O)c(C(=O)O)c1 | 0.11% (inactive) |  |
| CC1CN(CC(=O)NCCc2ccncc2)Cc2ccccc2O1 (stereo not drawn) | 13.3% (inactive) |  |
| O=S(=O)(O)c1cc(N=C=S)ccc1/C=C/c1ccc(N=C=S)cc1S(=O)(=O)O |  | 35.5 µM (active) |
| CCc1oc2ccccc2c1C(=O)c1cc(Br)c(O)c(Br)c1 |  | 100 µM (active) |
| CCCc1c(OCCCOc2ccc(OCC(=O)O)cc2)ccc(C(C)=O)c1O | -6.37% [at 75.8 µM] (inactive) |  |
| Oc1ccc(CCNCCCCCCNCCc2ccccc2)cc1O | 19% (inactive) |  |
